# In PubChem BioAssay AID2315 (National Center for Advancing Translational Sciences (NCATS), 2010):
# Among all 290,000 compounds or so, about 27,000 (9.3%) were called active. This is one part of a sample in which actives are shown more often than they occur. Cut-off read from the data, not from the text of the source: active = inhibition mostly above about 28% (no sharp cut-off); inactive = mostly below about 43%.
# Experiment: A qHTS for Small Molecule Inhibitors of Shiga Toxin; for inhibition: 0% is about no effect
# Conditions: Vero cells, Shiga toxin protein synthesis inhibition reporter; at 38.7 µM, stronger effect = higher value
row,SMILES,inhibition
1,CN(C)c1nc(-c2cccnc2)nc(-c2ccc(Cl)cc2)c1C#N,-6.6% (inactive)
2,COc1ccc(-n2c(O)c(C(C)=Nc3ccc4c(c3)CCC4)c(=O)[nH]c2=O)cc1,-5.66% (inactive)
3,Cc1occc1C(=O)NNC(=S)NCC(C)C,-8.32% (inactive)
4,O=C1Nc2ccccc2C12Nc1ccccc1S2 (stereo not drawn),103% (active)
5,COC(=O)c1cc(NC(=O)c2cc(C(C)(C)C)nn2Cc2cccc(C)c2)ccc1N1CCOCC1,-6.65% (inactive)
6,C/C(=N\NC(=O)CNC(=O)C(c1ccccc1)c1ccccc1)c1ccc(C)cc1,-1.4% (inactive)
7,CC1CC(C)CN(c2ccc(S(=O)(=O)N3CCOCC3)cc2)C1 (stereo not drawn),13.9% (inactive)
8,O=C(CCC1CCCN(C(=O)Cc2ccc(F)cc2)C1)N1CCN(c2ccccn2)CC1 (stereo not drawn),-2.14% (inactive)
9,O=C(Nc1ccccc1Cl)Nn1cnnc1,14.1% (inactive)
10,O=C(Nc1nncs1)c1ccccc1NS(=O)(=O)c1cccs1,-4.57% (inactive)
11,Cc1cccc(C)c1OCCN1CCOCC1,1.56% (inactive)
12,Oc1ccc(CNc2ccccc2O)cc1,120% (active)
13,COc1cc(S(=O)(=O)Nc2ncn[nH]2)ccc1Cl,-3.71% (inactive)
14,O=C(N/N=C/c1c[nH]c2ccccc12)c1ccccc1O,46.2% (active)
15,O=C(O)c1ccc(N=NN2CCOCC2)cc1,38.4% (active)
16,C/C=C/C(=O)OCc1csc(CC(=O)Nc2ccccc2C)n1,-12.5% (inactive)
17,COc1ccc(N2CCN(C(=O)[C@@H](NC(=O)c3cc(OC)cc(OC)c3)C(C)C)CC2)cc1,2.67% (inactive)
18,NC(=O)c1c(NC(=O)c2ccccc2)sc2c1CCCC2,68.2% (active)
19,COc1ccc2c3c(c(=O)oc2c1)C1O[C@](CCCCN2C(=O)c4ccccc4C2=O)(Cc2c1ccc1ccccc21)O3,inactive
20,O=C(/C=C/c1ccc(Cl)c([N+](=O)[O-])c1)c1ccc(O)cc1,10.6% (inactive)
21,O=C(O)c1ccccc1CSc1nc2ccccc2s1,70.7% (active)
22,COc1ccc(S(=O)(=O)N2CCN(C(=O)N(C)C)C2C)cc1 (stereo not drawn),-15.4% (inactive)
23,Cc1ccc2c(cnn2C(=O)CCC(=O)NC2CCCC2)c1,1.95% (inactive)
24,COc1ccccc1OCCCC(=O)Nc1ccc2c(c1)OCCO2,20.5% (inactive)
25,O=C(O)c1ccc(NC(=O)c2cn(-c3ccccc3)nc2-c2ccc(Cl)cc2)cc1,24.5% (inactive)
26,Cc1ccc(S(=O)(=O)N(C)c2nc3ccccc3n3c(C(C)C)nnc23)cc1,13.3% (inactive)

row,SMILES,inhibition
1,Cc1ccc2cc(CCNC(=O)c3c(-c4ccccc4Cl)noc3C)c(=O)[nH]c2c1,-3.3% (inactive)
2,COc1ccc(-c2cc(=O)oc3cc(OC(C)C(=O)NCC4CCC(C(=O)O)CC4)ccc23)cc1 (stereo not drawn),-4.72% (inactive)
3,O=C(Nc1ccc2c(c1)OCCO2)c1cnccn1,42.2% (inactive)
4,CC(C)C(=O)Nc1ccc2c(c1)oc1ccccc12,105% (active)
5,CCN(CC)c1ccc2c(Nc3ccccc3)c(C=O)c(=O)oc2c1,29.5% (inactive)
6,Cc1ccc(S(=O)(=O)NCC2CCC(C(=O)N3CCOCC3)CC2)cc1 (stereo not drawn),-3.33% (inactive)
7,Cc1cccc(NC(=O)c2sc3nc(N4CCOCC4)c4c(c3c2N)CCCC4)c1,30.8% (inactive)
8,COC(=O)c1sccc1NS(=O)(=O)c1ccc(F)cc1F,11.9% (inactive)
9,Cc1ccc(S(=O)(=O)N(CC(=O)Nc2cccnc2)c2ccc(Br)cc2)cc1,-36.9% (inactive)
10,Cc1nc(CNS(=O)(=O)c2cccnc2)cs1,-1.16% (inactive)
11,Cc1ccccc1NC(=O)CCNS(=O)(=O)c1ccc2[nH]c(=O)oc2c1,-2.35% (inactive)
12,COCCCn1c(CCC(=O)O)ccc1-c1ccc(F)cc1,13% (inactive)
13,Nc1ccc(Nc2ccccc2)cc1,-17% (inactive)
14,O=C(/C=C/c1cccc([N+](=O)[O-])c1)N1CCN(Cc2ccccc2)CC1,12.7% (inactive)
15,CN(Cc1ccccn1)Cc1nc(-c2ccc(Cl)cc2)no1,31.7% (inactive)
16,COc1ccc(/C=N/Nc2ccccc2C(=O)O)cc1,31.8% (active)
17,Cc1cccc(OCC(=O)NCCNC(=O)c2cccnc2)c1,-6.35% (inactive)
18,CCc1ccc(NC(=O)Cn2nnc(C(=O)NCc3ccc(OC)cc3)c2N)cc1,6.32% (inactive)
19,CCc1nn(CCCC(=O)NCc2ccc(C)cc2)c(=O)c2cc3occc3n12,18.7% (inactive)
20,NC(=O)COC(=O)c1ccc2c(c1)C(=O)N(Cc1ccco1)C2=O,-6.38% (inactive)
21,Cn1c(=NC(=O)C2CC2)sc2cc(F)cc(F)c21,-1.62% (inactive)
22,Cc1cc(=O)[nH]c2nnnn12,-3.63% (inactive)
23,Cc1cccc(C)c1OCC(=O)NC(Cc1c[nH]c2ccccc12)C(=O)O (stereo not drawn),-4.32% (inactive)
24,Cc1cc(Nc2ccccc2)n(CCC#N)n1,-1.92% (inactive)
25,CC1Sc2ccc(S(=O)(=O)CCC(=O)NCc3ccccc3Cl)cc2NC1=O (stereo not drawn),11.4% (inactive)
26,Cc1ccc(CS(=O)(=O)c2ncc(Cl)c(C(=O)Nc3nnc(C)s3)n2)cc1,116% (active)

row,SMILES,inhibition
1,O=C1NC(=O)C(c2ccc(Cl)cc2)N1 (stereo not drawn),-0.685% (inactive)
2,Cn1c(=NC(=O)c2ccco2)sc2cccc(F)c21,102% (active)
3,Cc1cccc(CCNC(=O)Cn2ncc3c([nH]c4ccc(C)cc43)c2=O)c1,15.3% (inactive)
4,Cc1cccc(-n2cc(CN3CCN(C(=O)c4ncn[nH]4)CC3)c(-c3cccc(F)c3)n2)c1,63.8% (active)
5,COc1ccccc1CC(=O)Nc1ccc([N+](=O)[O-])cc1OC,2.24% (inactive)
6,Cc1ccc(S(=O)(=O)NCC(=O)N2CCOCCOCCOCCOCC2)cc1,-2.1% (inactive)
7,COc1ccccc1N1CC(O)=C(c2nc3ccccc3s2)C1=N,31.4% (active)
8,O=C(Nc1nc(-c2cccnc2)cs1)c1ccccc1F,166% (active)
9,COc1ccc(-c2cc(=O)oc3cc(OCC(=O)N[C@@H](Cc4c[nH]c5ccccc45)C(=O)O)ccc23)cc1,1.78% (inactive)
10,COc1ccc(CCNC(=O)CN2C(=O)COc3ccc(S(=O)(=O)N4CCCC4)cc32)cc1OC,22.2% (inactive)
11,Cc1ccc(-c2cc(C(=O)N/N=C/C=C/c3ccco3)c3ccccc3n2)cc1C,92.8% (inactive)
12,CC(C)c1ccc(Nc2ncccc2C#N)cc1,52.3% (active)
13,CN(CCC1CCOCC1)C(=O)CC1C(=O)NCCN1Cc1cccc(F)c1 (stereo not drawn),-4.33% (inactive)
14,CS(=O)(=O)c1sc2nc(-c3ccccc3)cc(-c3ccccc3)c2c1N,-3.26% (inactive)
15,Cc1ccc(C(=O)/C=C/Nc2ccc(S(=O)(=O)Nc3onc(C)c3C)cc2)cc1,67.9% (active)
16,CCN(CC)c1ccc(NC(=O)c2ccc(Cl)nc2)cc1,18.4% (inactive)
17,CCOc1ccc(CN2CCN(Cc3ccc4cc(F)ccc4n3)CC2CCO)cc1 (stereo not drawn),-9.76% (inactive)
18,COc1cc2c(cc1OC)C(C(=O)Nc1cc(C)c(OC)c(C)c1)CC(=O)N2 (stereo not drawn),7.56% (inactive)
19,O=C(CSc1ccc(-c2ccco2)nn1)NCc1ccc2c(c1)OCO2,25% (inactive)
20,Cn1c(CNC(=O)c2ccco2)nnc1SCC(=O)N1CCN(c2ccccc2)CC1,4.34% (inactive)
21,CCOc1ccc(NC(=O)CCC(=O)NNC(=O)NC2CCCCC2)cc1,-9.72% (inactive)
22,O=C(Nc1ccc2ccccc2c1)Nc1ccc2snnc2c1,1.94% (inactive)
23,Cc1ccccc1CN1C(=O)c2ccccc2Sc2ccc(C(=O)NCCCN3CCOCC3)cc21,-7.27% (inactive)
24,O=C(Nc1nc2ccc([N+](=O)[O-])cc2s1)c1ccncc1,35% (inactive)
25,O=C(N/N=C/c1cc([N+](=O)[O-])ccc1O)/C(=C\c1cccs1)NC(=O)c1ccccc1,-4.29% (inactive)
26,O=C1CCCC(O)=C1N=Nc1ccc(S(=O)(=O)N2CCOCC2)cc1,22.3% (inactive)

row,SMILES,inhibition
1,COc1ccc(S(=O)(=O)N2CCC(C(=O)N3CCCC3)CC2)cc1C,-7.97% (inactive)
2,O=C(N/N=C1\CCSC1)c1cc(Cl)ccc1O,35.8% (active)
3,Oc1ccc(-n2nnnc2SCc2c(F)cccc2Cl)cc1,-2.08% (inactive)
4,COc1cc(C(=O)NCCOC(=O)c2cccc(N(C)C)c2)cc(OC)c1OC,-2.34% (inactive)
5,Cc1ccc2oc(C(=O)N3CCN(C)C[C@@H]3C(C)C)c(C)c2c1,42.3% (active)
6,CC(=O)Nc1ccc(C(=O)OCC(=O)Nc2ccc([N+](=O)[O-])cc2C(F)(F)F)cc1,14.6% (inactive)
7,CC(=O)c1cnc(SCCN2C(=O)c3ccccc3C2=O)nc1C,-12.2% (inactive)
8,COc1ccc(NC(=O)CSCc2ccc([N+](=O)[O-])cc2)cc1OC,-3.27% (inactive)
9,Cc1ccc(-c2noc(CC(c3ccccc3)c3ccccc3)n2)cc1,-20.2% (inactive)
10,O=C(/C=C/c1cccs1)c1cc(Cl)ccc1OC(=O)N1CCOCC1,18.1% (inactive)
11,CCC(=O)Nc1ccc2c(c1)nc(CCN1CCN(c3ccccn3)CC1)n2C,-4.67% (inactive)
12,N#Cc1cccc(CSc2ncnc(N)n2)c1,3.32% (inactive)
13,Cc1ccnc(Nc2nc3ccccc3s2)n1,76.8% (active)
14,Cc1ccc(C(C[N+](=O)[O-])c2c(C)cc3ccccn23)cc1 (stereo not drawn),6.95% (inactive)
15,O=C(c1ccc(CSc2ccccc2)cc1)N1CCCCCC1,17.6% (active)
16,CCN(CC(=O)Nc1ccc(C)c(S(=O)(=O)N(C)C)c1)Cc1ccccc1,12.4% (inactive)
17,CCN1CCN(c2ccc(NC(=O)c3cnccn3)cc2)CC1,48.5% (active)
18,CC(C)C[C@@H](COc1ccccc1)N1CCN(CC(C)C)CCC1=O,6.99% (inactive)
19,COc1cccc(NC(=O)CSc2nnc(Cc3ccc(OC)c(OC)c3)o2)c1,-3.46% (inactive)
20,CCCCNC(=O)CCn1nc(-c2ccc(Cl)cc2)ccc1=O,-6.39% (inactive)
21,COc1ccc(N2CCN(C(=O)C3CCN(C(=O)c4ccccc4Cl)CC3)CC2)cc1,26.7% (inactive)
22,O=C(Nc1ccnn1C1CCN(Cc2cccc(OCCO)c2)CC1)C1CCCC1,-5.27% (inactive)
23,Cc1ccc(NC(=O)OCc2cncs2)cc1,70.8% (active)
24,Cc1ccc(C(C(=O)NCC2CCCO2)N(C(=O)c2snc(C(N)=O)c2N)c2ccc(C(C)C)cc2)o1 (stereo not drawn),3.97% (inactive)
25,CN1CCc2ccccc2C1Cc1ccccc1NC(=O)c1sc2ccccc2c1Cl (stereo not drawn),-2.62% (inactive)
